In PubChem BioAssay AID743126 (The Scripps Research Institute Molecular Screening Center, 2013):
About 2,100 (0.57%) of roughly 370,000 compounds were called active. The entries come from a sample that favours actives as a whole. Values without a mark were called inactive.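 Rule for the calls: active = inhibition above mean plus 3 SD of compounds lying within the high and low control bounds (cut at about 19% in these data); inactive = the rest.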

Target: Group 3 secretory phospholipase A2 (Homo sapiens) (UniProt Q9NZ20)
Assay: human group III sPLA2 inhibitors, primary screen, biochemical, QFRET, BODIPY PC-A2 liposome substrate (AID 743126);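 note: 0% = median of test compound wells and 100% = no enzyme DMSO wells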
Settings: QFRET BODIPY PC-A2 liposome hydrolysis, fluorescence; at 12.2 µM; active compounds read high

Chain of Group 3 secretory phospholipase A2 (Homo sapiens) (Q9NZ20 whole entry, looked up): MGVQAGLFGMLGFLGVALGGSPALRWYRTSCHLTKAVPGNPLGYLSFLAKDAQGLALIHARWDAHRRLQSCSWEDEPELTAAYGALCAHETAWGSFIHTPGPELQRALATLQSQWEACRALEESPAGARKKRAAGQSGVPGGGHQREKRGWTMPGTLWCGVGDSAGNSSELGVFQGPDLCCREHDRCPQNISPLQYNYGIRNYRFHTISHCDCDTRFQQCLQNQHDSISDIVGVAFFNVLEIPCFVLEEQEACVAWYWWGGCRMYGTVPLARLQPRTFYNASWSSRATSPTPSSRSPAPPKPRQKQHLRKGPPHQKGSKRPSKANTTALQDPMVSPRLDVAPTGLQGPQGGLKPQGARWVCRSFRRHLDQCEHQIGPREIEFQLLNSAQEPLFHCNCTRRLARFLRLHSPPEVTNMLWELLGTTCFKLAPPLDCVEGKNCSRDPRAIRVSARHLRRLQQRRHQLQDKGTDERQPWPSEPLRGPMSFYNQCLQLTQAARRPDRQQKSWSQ

**Q.** For `Cc1ccc(C)c(S(=O)(=O)Nc2cc(C)on2)c1`, which inhibition is on record?
**A.** The inhibition was 6.47%.

**Q.** `COC(=O)[C@]1(C#N)CC(=O)N(CC2CCCCC2)[C@@H]1c1ccccc1` was tested. Which inhibition did it give?
**A.** Its inhibition is 4.27%.

**Q.** `Cc1ccc(CSc2nnc(SCC(=O)NN=Cc3cc(Br)ccc3F)s2)cc1` was tested. Which inhibition did it give?
**A.** Its inhibition is 8.12%.

**Q.** For `COc1cc(C(=O)NNC(=O)c2ccc(S(=O)(=O)N3CCCCC3)cc2)cc(OC)c1OC`, which inhibition is on record?
**A.** Its inhibition is -8.86%.

**Q.** Which inhibition does the source give for `N#CC1(Nc2ccc3c4c(cccc24)CC3)CCCCC1` here?
**A.** The inhibition was -35.6%.

**Q.** `CC(=O)c1cc(-c2ccc3ccccc3c2)c(=O)n2c1CCC2` was tested. Which inhibition did it give?
**A.** The inhibition was -7.07%.

**Q.** For `CCCCNC(=O)c1ccc(-n2c(=S)[nH]c3ccccc3c2=O)cc1`, which inhibition is on record?
**A.** The inhibition was 4.64%.

**Q.** With `Cc1cccc(N2CCN(c3ccc(NC(=O)/C=C\C(=O)O)cc3)CC2)c1` as the molecule, how does the inhibition read?
**A.** Its inhibition is 20.7% (active).

**Q.** Which inhibition does the source give for `O=C(C1CCCN1S(=O)(=O)c1ccccc1)N1CCc2ccccc2C1` (stereo not drawn) here?
**A.** The inhibition was -2.35%.

**Q.** For `CCc1c(Nc2ccccc2C)nc(N)[nH]c1=O`, which inhibition is on record?
**A.** The inhibition was 8.22%.

**Q.** With `O=C(CCS(=O)(=O)c1ccccc1)Nc1ccc(Cl)c(Cl)c1` as the molecule, how does the inhibition read?
**A.** The inhibition was -9.24%.

**Q.** `Cc1cccc(C)c1NC(=O)CN1C(=O)C(C)Oc2ccccc21` (stereo not drawn) was tested. Which inhibition did it give?
**A.** The inhibition was 20.8% (active).

**Q.** `COc1ccc(S[C@]2(C(=O)N(C)C)CC(=O)N(c3ccc(OC)cc3)[C@@H]2c2ccc(OC)cc2)cc1` was tested. Which inhibition did it give?
**A.** Its inhibition is -13.3%.

**Q.** Which inhibition does the source give for `O=C(NCCCNC(=O)NC1CCCCC1)NC1CCCCC1` here?
**A.** Its inhibition is 6.47%.

**Q.** Which inhibition does the source give for `O=C(NC(=S)Nc1ncccn1)c1ccccc1Br` here?
**A.** The inhibition was 20.2% (active).

**Q.** For `COc1ccc(C(=O)CSc2nnc(-c3cnccn3)n2-c2ccc(C)cc2)cc1`, which inhibition is on record?
**A.** The inhibition was -19.7%.

**Q.** Which inhibition does the source give for `COc1ccc2c(c1)c(=Cc1ccc(N(C)C)cc1)c1cc(-c3ccccc3)[n+](C)n12` here?
**A.** Its inhibition is 31.7% (active).

**Q.** Which inhibition does the source give for `CCOC(=O)N1CCN(C(=O)C[C@H]2C[C@@]3(C(=O)OC)C(=C[C@H](C(C)(C)C)O[C@@H]3C)N(Cc3ccc(Cl)cc3Cl)C2=O)CC1` here?
**A.** The inhibition was -6.16%.

**Q.** `COc1cccc(Cn2cc(COC(=O)Nc3ccc(F)cc3)nn2)c1` was tested. Which inhibition did it give?
**A.** Its inhibition is -7.76%.

**Q.** `CC(=O)N1CCCN(C2=Nc3ccccc3Sc3ccccc32)CC1` was tested. Which inhibition did it give?
**A.** Its inhibition is -5.38%.

**Q.** How did the inhibition turn out when `O=C1CC[C@@]23CCCN2C(=O)CCC[C@H]3[C@H]1Cc1ccccc1` was run?
**A.** Its inhibition is 3.91%.

**Q.** How did the inhibition turn out when `Cc1ccc(-n2c(SCC(=O)Nc3cccc4ccccc34)nnc2-c2ccccn2)cc1` was run?
**A.** Its inhibition is -5.54%.

**Q.** With `CCOc1ccc(/C=N/NC(N)=S)cc1` as the molecule, how does the inhibition read?
**A.** The inhibition was 19.5% (active).

**Q.** With `Cc1c[nH]c2cccc(-c3ccc(Cl)cc3)c12` as the molecule, how does the inhibition read?
**A.** The inhibition was -16.5%.

**Q.** Which inhibition does the source give for `O=C(NNC(=S)NC1CCCCC1)c1ccccc1Cl` here?
**A.** The inhibition was 20.1% (active).

**Q.** `COc1ccc(-n2c(SCC(=O)Nc3ccc4c(c3)OCCO4)nnc2-c2ccc(Cl)cc2)cc1` was tested. Which inhibition did it give?
**A.** The inhibition was 0.31%.

**Q.** `Cc1ccc(-n2c(SCC(=O)Nc3ccc(S(=O)(=O)Nc4nccs4)cc3)nnc2-c2ccccn2)cc1` was tested. Which inhibition did it give?
**A.** The inhibition was -36.9%.

**Q.** Which inhibition does the source give for `O=C(NNc1cc(Cl)cc(Cl)c1)c1c(F)cccc1Cl` here?
**A.** Its inhibition is 3.94%.

**Q.** How did the inhibition turn out when `c1ccc(C2=Nc3cccc4cccc(c34)N2)cc1` was run?
**A.** The inhibition was 38.6% (active).

**Q.** `O=C(CSc1nc2ccccc2s1)NN=Cc1ccc(O)cc1O` was tested. Which inhibition did it give?
**A.** Its inhibition is -23%.

**Q.** For `CCCCN1CCN(C(=O)c2ccc3c(c2)NC(=O)C(C)(C)O3)CC1`, which inhibition is on record?
**A.** Its inhibition is 5.11%.

**Q.** With `COCCn1c(SCC(=O)Nc2cc(OC)ccc2OC)nc2c(c1=O)SC(C)C2` (stereo not drawn) as the molecule, how does the inhibition read?
**A.** Its inhibition is 20.3% (active).

**Q.** `CNC(=S)N/N=C/c1ccc(OCc2ccccc2)c(Br)c1` was tested. Which inhibition did it give?
**A.** The inhibition was 0.16%.

**Q.** Which inhibition does the source give for `Cc1cc(C(=O)NN=C/C=C/c2ccco2)n[nH]1` here?
**A.** Its inhibition is 13%.

**Q.** For `CCCNC(=O)Nc1ccc2c(c1)C(=O)N(C)[C@H]1CC[C@H](CC(=O)NCC3CCCCC3)O[C@@H]1CO2`, which inhibition is on record?
**A.** Its inhibition is -24.2%.

**Q.** Which inhibition does the source give for `C=CCn1c(C23CC4CC(CC(C4)C2)C3)n[nH]c1=S` here?
**A.** The inhibition was 23.5% (active).

**Q.** Which inhibition does the source give for `COc1ccc(N2CCN(CCNS(=O)(=O)c3ccc(C(C)(C)C)cc3)CC2)cc1` here?
**A.** Its inhibition is -8.25%.

**Q.** For `COc1ccc(CCNC(=O)CCC(=O)NC2CCCCC2)cc1OC`, which inhibition is on record?
**A.** Its inhibition is 3.45%.

**Q.** For `FC(F)(F)c1cccc(NC(=S)OC2CCC23CCC(c2ccccc2)CC3)c1` (stereo not drawn), which inhibition is on record?
**A.** The inhibition was -7.1%.

**Q.** How did the inhibition turn out when `CCN(CC)C(=O)CC[C@@H]1CC[C@]2(CCCN(S(=O)(=O)C3CCCCC3)C2)O1` was run?
**A.** The inhibition was 11.9%.

**Q.** With `Cc1cccc(N2CCN(C(=O)c3ccccc3NC(=O)C3CCCCC3C(=O)O)CC2)c1` (stereo not drawn) as the molecule, how does the inhibition read?
**A.** Its inhibition is 7.57%.

**Q.** How did the inhibition turn out when `CCCCn1c(=S)[nH]c2ccccc2c1=O` was run?
**A.** The inhibition was 25.3% (active).

**Q.** For `Cc1ccccc1NC(=O)Cn1nnc(-c2ccccc2F)n1`, which inhibition is on record?
**A.** The inhibition was -6.88%.

**Q.** How did the inhibition turn out when `COc1ccc(C(=O)NN2C(=O)C3C(c4ccccc4)C=CC(c4ccccc4)C3C2=O)cc1` (stereo not drawn) was run?
**A.** Its inhibition is -36.3%.

**Q.** Which inhibition does the source give for `COc1ccc(-n2c(COc3ccc(C)cc3)nnc2SCC(=O)Nc2ccc(Oc3ccccc3)cc2)cc1` here?
**A.** Its inhibition is -8.43%.

**Q.** For `NC(=O)C1(C(N)=O)OC1c1ccc(Cl)cc1Cl` (stereo not drawn), which inhibition is on record?
**A.** Its inhibition is -4.76%.

**Q.** With `COc1cccc(CNC(=O)C2CCN(S(=O)(=O)c3cccc4cccnc34)CC2)c1` as the molecule, how does the inhibition read?
**A.** The inhibition was -1%.

**Q.** `CSc1ccc(C=Nn2c(-c3ccc(F)cc3)n[nH]c2=S)cc1` was tested. Which inhibition did it give?
**A.** The inhibition was 6.63%.

**Q.** How did the inhibition turn out when `CCNC(=S)Nc1ccc(OC(F)(F)F)cc1` was run?
**A.** The inhibition was 20.4% (active).

**Q.** `COc1cc(/C=C/C(=O)n2cnc3ccccc32)cc(OC)c1OC` was tested. Which inhibition did it give?
**A.** Its inhibition is 11.9%.

**Q.** For `CC(C)c1cc(N=O)cc(C(C)C)c1O`, which inhibition is on record?
**A.** Its inhibition is -42.9%.

**Q.** `CC(C(=O)Nc1ccc(F)c(F)c1F)N1CCCCCC1` (stereo not drawn) was tested. Which inhibition did it give?
**A.** The inhibition was 7.49%.

**Q.** `Cc1ccc(-c2csc(NNC(=O)c3ccccc3)n2)cc1` was tested. Which inhibition did it give?
**A.** The inhibition was 41.2% (active).

**Q.** `O=C(NNc1nc(N2CCCC2)nc(N2CCCC2)n1)c1ccccc1` was tested. Which inhibition did it give?
**A.** Its inhibition is -2.93%.

**Q.** How did the inhibition turn out when `C=CCN1C(=O)[C@@H](CC(=O)N2CCN(C(=O)c3ccco3)CC2)[C@]2(C(=O)OC)CCCCC=C12` was run?
**A.** Its inhibition is 13.7%.

**Q.** For `COc1cc2c(cc1OC)C(c1ccccc1Br)NC(=O)C2` (stereo not drawn), which inhibition is on record?
**A.** Its inhibition is 13.2%.

**Q.** Which inhibition does the source give for `Cc1ccccc1NC(=O)COC(=O)c1ccc(Sc2ncn[nH]2)c([N+](=O)[O-])c1` here?
**A.** Its inhibition is -13.9%.

**Q.** Which inhibition does the source give for `C#CCCN([C@H](C(=O)OC)C(C)C)S(=O)(=O)c1ccc(F)cc1Br` here?
**A.** Its inhibition is 3.19%.
